The % Inhibition is the drop in the measured response relative to a control, in per cent.

SMILES strings stand for the structures. About 540 (0.36%) of roughly 150,000 compounds showed an effect of 50% or more. Many of the other results were omitted from the sample, so strong results are more common in it than they were.

This test has as its system Plasmodium falciparum. The experiment in a line: Primary screen in NF54 nanoGlo assay, in single point, at 2uM, 72h; a lower Z score goes with more inhibition. In kind it is functional, Erythrocyte. As to conditions: timepoint 72 hour.
On to `COc1ccc(-c2nn(-c3ccccc3F)cc2CN2CCOCC2)cc1`, for which the “% Inhibition” value is on record as -19% and the Z score is 3.28.
The corresponding values for `Cc1c(C)n(C[C@@H](O)Cn2ccnc2C)c2c(Cl)cccc12` are -5% and 0.7.
Take `O=C(O)c1ccc(Nc2c3ccccc3nc3ccccc23)cc1`: the “% Inhibition” value is listed as -3% and the Z score turned out to be 0.3.
For the compound `COC(C(=O)N1C[C@H](C(=O)O)[C@@H](c2ccc(Br)cc2)C1)C1CC1` (some centres not stated), the “% Inhibition” value came out at -1% and the Z score was 0.13.
The matching figures for `Oc1cc(C(F)(F)F)c2cc3c(cc2n1)OCO3`: 30% and -3.35.
On to `CN(C)Cc1ccc(O)c(CCc2ccccc2)n1`, for which the “% Inhibition” value turned out to be 64% and the Z score is recorded as -4.36.
For `CCn1cc(-c2n[nH]cc2C(=O)N2CCN(CC(C)C)C(=O)C2)cn1`, the “% Inhibition” value is on record as 3% and the Z score was determined as -0.32.
`CC(C)c1ccc(CCCNS(N)(=O)=O)cc1`: the “% Inhibition” value was 7% and the Z score amounted to -0.97.
For the compound `CCN1CCN(c2cccc(NC(=O)c3cc(F)cc4c(=O)c5cc(F)ccc5[nH]c34)c2)CC1`, the “% Inhibition” value came to 95% and the Z score is recorded as -17.54.
On to `CCOc1c(Br)cc(Cl)cc1NCC(=O)NC(=O)NCC(C)C`, for which the “% Inhibition” value was -7% and the Z score stood at 1.36.
Consider `COCC(O)CN1CCCC(C(C)C)CC1` (configuration not stated), for which the “% Inhibition” value is listed as -5% and the Z score amounted to 0.7.
For `CCn1nc(C)cc1C(=O)N[C@H]1CC2(CCCCC2)Oc2ccccc21`, the “% Inhibition” value was -13% and the Z score is 1.49.
The corresponding values for `CN1C(=O)[C@@H]2CCCCN2c2ccc(C(=O)N3CCN(C(=O)c4ccco4)CC3)cc21` are 1% and -0.14.
The corresponding values for `CN1CCN(c2cc(N3CCN(C(=O)Cc4ccccc4)CC3)ncn2)CC1` are -10% and 0.91.
For `COc1ccc(S(=O)(=O)N2CCOC[C@H](Oc3ccccc3)C2)cc1`, the “% Inhibition” value is recorded as 31% and the Z score turned out to be -3.47.
The corresponding values for `Cc1ccnc(N2CCC(O)(Cn3ccnc3)CC2)n1` are -12% and 1.12.
The matching figures for `Cc1cc2ncc(-c3nc([C@H]4CCOC(C)(C)C4)no3)c(C)n2n1`: -5% and 0.67.
The corresponding values for `COc1ccccc1N(Cc1ccccc1)C1=NC(=[N+](Cc2ccccc2)c2ccccc2OC)c2ccccc21` are 73% and -6.15.
Consider `C[N+]12CCCC[C@@H]1[C@H](COC(=O)c1ccccc1Cl)CCC2` (some centres not stated), for which the “% Inhibition” value was 7% and the Z score came out at -0.65.
In the case of `Cc1nnc([C@@]23COC[C@@H]2CN(C(=O)c2cccc4[nH]ccc24)C3)o1`, the “% Inhibition” value is on record as -10% and the Z score was found to be 1.33.
`Cn1cnc2c(NCC(=O)N3CCN(c4ccccc4)CC3)ncnc21`: the “% Inhibition” value is -1% and the Z score was found to be 0.15.
Regarding `Cc1n[nH]c(C)c1S(=O)(=O)Nc1cccc2cccnc12`, the “% Inhibition” value is -2% and the Z score is on record as 0.25.
The corresponding values for `CCc1ccccc1S(=O)(=O)NC[C@H](C(=O)O)C(C)C` are 2% and -0.45.
The matching figures for `c1ccc(-c2cn3c(n2)c(-c2ccc4ccccc4n2)cc2ccccc23)cc1`: 76% and -4.16.
The matching figures for `Cc1cnccc1NCCNCc1ccnc(C(C)C)n1`: -15% and 1.39.
For `O=C(c1ccc(O)cc1)N1CCN(Cc2ccccn2)[C@@H]2CS(=O)(=O)C[C@@H]21`, the “% Inhibition” value is on record as 3% and the Z score was -0.42.
The matching figures for `COC(=O)C1(NC(=O)OC(C)(C)C)CC(CN2CCN(C)CC2)C1` (configuration not stated): 10% and -2.05.
The corresponding values for `COc1cc(C(=O)NCc2cccnc2)ccc1OCC(=O)Nc1cccc(C(F)(F)F)c1` are 3% and -0.33.
The corresponding values for `O=C(N[C@H]1CCc2cc(F)c(F)c(F)c21)N1CCn2ncnc2C1` are -5% and 1.12.
On to `Cc1cc(C)nc(O[C@H]2CCCN(C(=O)c3cccn(C)c3=O)C2)n1`, for which the “% Inhibition” value is reported as -2% and the Z score is 0.22.
On to `COc1ccccc1-n1nc(C)c(Cc2ccccc2)c1O`, for which the “% Inhibition” value turned out to be 31% and the Z score is given as -3.49.
For `FC(F)(F)c1ccnc(Nc2ccc3c(c2)OCO3)n1`, the “% Inhibition” value was -4% and the Z score is 0.56.
The matching figures for `CC1=C(C(=O)NCCC(F)(F)F)Cn2nnnc2N1C`: 0% and 0.01.
With `CCc1ccc(-c2cc3n(n2)C[C@@](C)(C(=O)NC2CCCCC2)N(c2cccc(C)c2C)C3=O)cc1`, the “% Inhibition” value was -2% and the Z score was found to be 0.32.
With `CO[C@@H]1CCC[C@@H]2CN(C(=O)C3(c4ccccc4)CCCC3)C[C@@H]21`, the “% Inhibition” value is -4% and the Z score is 0.35.
`Oc1ccccc1CCN[C@H]1CCc2ccc(F)cc21`: the “% Inhibition” value came to 98% and the Z score is -18.88.
The corresponding values for `O=C1CCCN1Cc1ncnn1Cc1ccc2c(c1)OCO2` are -4% and 0.57.
The corresponding values for `CCN(CC)C(=O)c1cnc2snc(C)c2c1N1CCC(C(=O)Nc2cc(F)ccc2F)CC1` are 6% and -0.96.
With `CCC(=O)N1CCC(NCc2csc3ccccc23)C(CC)C1` (configuration not stated), the “% Inhibition” value was -13% and the Z score was 1.94.
The matching figures for `COc1cc(Cl)c(C)cc1NC(=O)c1cc(=O)n(-c2ccc(C)cc2)[nH]1`: 53% and -6.9.
For `CCOc1cccc2[nH]cc(CC(=O)N[C@H](c3nccn3C)C3CC3)c12`, the “% Inhibition” value is listed as 7% and the Z score was determined as -0.9.
For the compound `CCn1nc(-n2cnnc2)c(NS(=O)(=O)c2ccc(C)cc2)c1C`, the “% Inhibition” value was -9% and the Z score is 1.53.
The corresponding values for `O=S(=O)(c1cccc(Cl)c1)N1CCc2nc(N3CCCCC3)nc(Oc3ccccc3)c2C1` are 53% and -13.31.
Consider `COc1ccccc1CN1Cc2ccccc2O[C@@H](C)C1=O`, for which the “% Inhibition” value was -5% and the Z score stood at 0.61.
In the case of `N[C@H]1COc2ccc(Br)cc2C1=O`, the “% Inhibition” value came out at 73% and the Z score worked out at 0.56.
The corresponding values for `CCCCN1C(=O)c2ccccc2N2C(=O)CC[C@@]12C(=O)Nc1nccs1` are 25% and -2.95.
The matching figures for `COc1ccc(Cl)cc1-c1cc(C(=O)N2CCOCC2)ccn1`: 3% and -0.54.
The corresponding values for `CCN(CCn1cccn1)Cc1cncn1C1CC1` are -7% and 1.49.
For `C[C@H](Nc1ncc(C(F)(F)F)cc1Cl)C(N)=O`, the “% Inhibition” value is on record as -10% and the Z score was found to be 1.96.
For the compound `O=C(Nc1ccc(Cl)c(N2CCCS2(=O)=O)c1)NC1CCOCC1`, the “% Inhibition” value was -13% and the Z score was determined as 1.52.
On to `C[C@@H](c1ccccc1)n1c(NC(=O)c2ccc(Cl)cc2)c(S(=O)(=O)c2ccccc2)c2nc3ccccc3nc21`, for which the “% Inhibition” value is recorded as -15% and the Z score is 1.3.
As to `O=C(Nc1cccnc1O)c1nc(C2CC2)n(-c2ccccc2)n1`, the “% Inhibition” value is given as 33% and the Z score was -3.76.
The corresponding values for `COc1ccc(-c2csc(-c3nc(-c4cccc(Cl)c4)cs3)n2)cc1` are -13% and 1.47.
Turning to `COc1ccc(-c2cc3n(n2)CCC(=O)N3Cc2ccc(C(=O)NCCN3CCCCC3)cc2)cc1`, the “% Inhibition” value came to 10% and the Z score is -1.2.
The matching figures for `Cc1ccc(-c2c[n+](-c3ccc(OC(F)F)cc3)c3n2CCCCC3)cc1`: 66% and -12.11.
The corresponding values for `O=S(=O)(c1ccc(Cl)s1)N1CCc2nc(-c3ccc(Cl)cc3)ncc2C1` are -11% and 1.78.
The matching figures for `Cc1cc(C2CCC(C(=O)NCC3CC3)CN2C(=O)NC(C)C)ccc1F` (configuration not stated): 0% and 0.
Consider `C[C@@]1(C(=O)NC2CCCCCCC2)Cn2c(ccc2-c2ccccc2)C(=O)N1Cc1ccco1`, for which the “% Inhibition” value is 7% and the Z score amounted to -0.83.
The corresponding values for `O=C(O)[C@H]1CCN(C(=O)Cn2c(COc3ccccc3)nc3ccccc32)C1` are -10% and 0.93.
The matching figures for `Cc1cc(C)cc(CCNC(=O)CN(C)S(C)(=O)=O)c1`: -4% and 0.7.
As for `CCc1nnc([C@@H]2CCCN2C(=O)NCc2ccc(F)cc2)[nH]1`, the “% Inhibition” value is -5% and the Z score is given as 0.68.
Take `NCc1cccc(C(=O)N2CCc3cc4ccc3[C@@H]2c2cccc(c2)OCCCNC(=O)c2cc(ccc2O)O4)c1`: the “% Inhibition” value is recorded as 86% and the Z score is recorded as -13.81.
The matching figures for `COc1ccc(C)c2sc(N(CCCN(C)C)C(=O)c3ccnn3C)nc12`: -7% and 1.27.
The matching figures for `C[C@H](NC(=O)C1=NN(C)C(=O)CC1)c1ccc2c(c1)OCCO2`: -13% and 1.49.
With `CCOc1cc(CNC2CCCC2)cc(Br)c1OCC(=O)Nc1ccccc1OC`, the “% Inhibition” value was -12% and the Z score is 1.42.
The corresponding values for `COc1ccccc1N(CC(=O)N[C@H](C)c1ccccc1)S(=O)(=O)c1ccc(C)cc1` are 1% and -0.13.
On to `Cc1ccc(N2C(=O)c3ccccc3[C@@H]2c2c[nH]c3ccccc23)cc1`, for which the “% Inhibition” value was found to be 63% and the Z score is listed as -5.25.
The matching figures for `Cc1ccc(NC(=O)Cn2cc(S(=O)(=O)N3CCCCCC3)ccc2=O)c(C)c1`: -2% and 0.3.
The matching figures for `CCn1cc(-c2cccc(C(=O)N[C@@H](C)c3nc(C)sc3C)c2)cn1`: -4% and 0.85.
For the compound `COc1ccccc1-c1cn[nH]c1-c1ccc(OCc2cc(C)ccc2C)cc1O`, the “% Inhibition” value turned out to be 0% and the Z score was 0.
The corresponding values for `Clc1ccc(-c2nnc(-c3ccco3)c3nocc23)cc1` are 3% and -0.41.
Turning to `O=C1C2C3C=CC(C3=C3CCCCC3)C2C(=O)N1c1cccc(Cl)c1` (configuration not stated), the “% Inhibition” value is recorded as 51% and the Z score is reported as -1.24.
For `O=S(=O)(c1cccc(F)c1F)N1CCN(Cc2nccn2C(F)F)CC1`, the “% Inhibition” value is on record as -4% and the Z score is 0.57.
The matching figures for `CCC(=O)NC1=NN2C(=NC(c3ccc(Cl)cc3)=C[C@H]2c2ccc(F)cc2)N1`: 5% and -0.64.
The corresponding values for `Cn1nccc1[C@@H]1CN(C(=O)Nc2nsc3ccccc23)CCO1` are -5% and 0.53.
On to `Cc1nccc(-c2cc(O)cc(CC[C@H]3CCCCN3)c2)n1`, for which the “% Inhibition” value is -12% and the Z score is given as 2.52.
The matching figures for `CCCN1CCCC[C@H]1C(=O)NCCCn1ccnc1`: -6% and 1.01.
Consider `O=C(Cc1ccc(F)cc1Cl)N[C@@H](Cc1ccncc1)C1CC(O)C1` (some centres not stated), for which the “% Inhibition” value is listed as -6% and the Z score stood at 1.08.
The matching figures for `CCOC(=O)c1ncc(Cl)c(C#N)c1Cl`: 50% and 0.88.
Consider `Cn1nc(-c2nc(-c3cccc(F)c3)no2)c2c1CCN(C(=O)c1ccccn1)C2`, for which the “% Inhibition” value is on record as 12% and the Z score is reported as -1.38.
Consider `O=S(=O)(CCC1Cc2ccccc2C1)N1CCC[C@@](O)(C(F)(F)F)CC1`, for which the “% Inhibition” value was 34% and the Z score is reported as -3.86.

Values taken from ChEMBL document CHEMBL4888484, “Replenishing the malaria drug discovery pipeline: Screening and hit evaluation of the MMV Hit Generation Library 1 (HGL1) against asexual blood stage Plasmodium falciparum ,using a nano luciferase reporter read-out” (2022).
